Results published in PubChem BioAssay AID1159580 (chemical genetic matrix, 2015).
Several values for one entry are separate records, joined by “and”; a condition that tells them apart may be missing. Identical values can stand only once. Hit rate of the full screen: of about 5,500 compounds, about 2,000 (36%) were called active. Another 18% or so got no clear call; they are omitted. Cut-off read from the data, not from the text of the source: active = normalized growth mostly below about 0.91 (no sharp cut-off); inconclusive = no clear call, values can overlap the other calls; inactive = mostly above about 0.92. Some of the results follow.

Assay: chemical genetic growth profiling, strain panel (AID 1159580);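 note: tested at 20 µM; growth read once vehicle control cultures reached saturation at 30 °C; 1 = growth at the plate median or of vehicle wells; lower values mean less growth of the strain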
Conditions: S. cerevisiae deletion strains, growth OD

Measured: normalized growth

C[C@H]1c2cccc(O)c2C(O)=C2C(=O)[C@]3(O)C(O)=C(C(N)=O)C(=O)[C@@H](N(C)C)[C@@H]3[C@@H](O)[C@@H]21
inactive: locus YAL021C, strain ccr4, stronger effect = lower value 0.991 | locus YAL026C, strain drs2, stronger effect = lower value 0.978 | locus YAL030W, strain snc1, stronger effect = lower value 0.976 | locus YBL061C, strain skt5, stronger effect = lower value 0.995 | locus YBR009C, strain hhf1, stronger effect = lower value 0.958 | locus YBR021W, strain FUR4, stronger effect = lower value 0.884 | locus YBR023C, strain chs3, stronger effect = lower value 0.987 | locus YBR171W, strain sec66, stronger effect = lower value 0.956 | locus YBR229C, strain ROT2, stronger effect = lower value 1 | locus YBR231C, strain swc5, stronger effect = lower value 0.979 | locus YBR279W, strain paf1, stronger effect = lower value 0.988 | locus YCL011C, strain gbp2, stronger effect = lower value 0.971 | locus YCL016C, strain dcc1, stronger effect = lower value 1.02 | locus YCL029C, strain bik1, stronger effect = lower value 0.953 | locus YCL069W, strain vba3, stronger effect = lower value 0.956 | locus YCR088W, strain abp1, stronger effect = lower value 0.985 | locus YDL005C, strain med2, stronger effect = lower value 0.998 | locus YDL035C, strain GPR1, stronger effect = lower value 0.963 | locus YDL040C, strain nat1, stronger effect = lower value 0.975 | locus YDL074C, strain BRE1, stronger effect = lower value 0.963 | locus YDL101C, strain DUN1, stronger effect = lower value 0.984 | locus YDL185W, strain tfp1, stronger effect = lower value 0.954 | locus YDL192W, strain arf1, stronger effect = lower value 0.966 | locus YDR001C, strain nth1, stronger effect = lower value 0.984 | locus YDR069C, strain doa4, stronger effect = lower value 0.973 | locus YDR101C, strain arx1, stronger effect = lower value 1.01 | locus YDR137W, strain rgp1, stronger effect = lower value 0.962 | locus YDR159W, strain sac3, stronger effect = lower value 0.951 | locus YDR162C, strain NBP2, stronger effect = lower value 0.978 | locus YDR195W, strain ref2 0.979 | locus YDR297W, strain sur2, stronger effect = lower value 0.991 | locus YDR318W, strain mcm21, stronger effect = lower value 0.961 | locus YDR334W, strain swr1, stronger effect = lower value 0.944 | locus YDR335W, strain msn5, stronger effect = lower value 0.988 | locus YDR388W, stronger effect = lower value 0.98 | locus YDR392W, strain spt3, stronger effect = lower value 0.911 | locus YDR502C, strain sam2, stronger effect = lower value 0.979 | locus YEL003W, strain gim4, stronger effect = lower value 0.978 | locus YEL037C, strain rad23, stronger effect = lower value 0.975 | locus YEL061C, strain CIN8 (second series), stronger effect = lower value 0.971 | locus YEL061C, strain CIN8, stronger effect = lower value 0.984 | locus YER015W, strain faa2, stronger effect = lower value 0.977 | locus YER016W, strain bim1, stronger effect = lower value 1.01 | locus YER110C, stronger effect = lower value 0.965 | locus YER111C, strain swi4, stronger effect = lower value 0.995 | locus YER155C, strain BEM2 (second series), stronger effect = lower value 0.886 | locus YER155C, strain BEM2, stronger effect = lower value 1.01 | locus YER167W, strain BCK2, stronger effect = lower value 0.994 | locus YFR010W, strain ubp6, stronger effect = lower value 0.955 | locus YGL078C, strain dbp3, stronger effect = lower value 0.968 | locus YGL086W, strain mad1, stronger effect = lower value 0.992 | locus YGL167C, strain pmr1, stronger effect = lower value 0.965 | locus YGL173C, strain kem1, stronger effect = lower value 0.975 | locus YGL227W, strain vid30, stronger effect = lower value 0.987 | locus YGL240W, strain doc1, stronger effect = lower value 0.96 | locus YGL253W, strain hxk2, stronger effect = lower value 0.988 | locus YGR135W, strain pre9, stronger effect = lower value 0.923 | locus YGR229C, strain SMI1, stronger effect = lower value 0.983 | locus YGR252W, strain gcn5, stronger effect = lower value 0.93 | locus YHR013C, strain ard1, stronger effect = lower value 1.05 | locus YHR027C, strain rpn1, stronger effect = lower value 0.98 | locus YHR030C, strain SLT2, stronger effect = lower value 0.996 and 1.03 | locus YHR079C, strain IRE1 (second series), stronger effect = lower value 0.978 | locus YHR079C, strain IRE1, stronger effect = lower value 1.03 | locus YHR094C, strain hxt1, stronger effect = lower value 0.987 | locus YHR129C, strain ARP1, stronger effect = lower value 0.994 | locus YHR142W, strain chs7, stronger effect = lower value 0.998 | locus YHR200W, strain rpn10, stronger effect = lower value 0.97 | locus YIL066C, strain RNR3, stronger effect = lower value 0.974 | locus YIL073C, strain SPO22, stronger effect = lower value 0.751 | locus YIL125W, strain kgd1, stronger effect = lower value 0.983 | locus YIR030C, strain dcg1, stronger effect = lower value 0.961 | locus YJL092W, strain hpr5, stronger effect = lower value 0.991 | locus YJL095W, strain BCK1 (second series), stronger effect = lower value 0.979 | locus YJL095W, strain BCK1, stronger effect = lower value 0.929 and 1.03 | locus YJL115W, strain asf1, stronger effect = lower value 0.963 | locus YJL129C, strain trk1, stronger effect = lower value 0.991 | locus YJL134W, strain LCB3, stronger effect = lower value 1 | locus YJL154C, strain vps35, stronger effect = lower value 0.983 | locus YJL164C, strain tpk1, stronger effect = lower value 0.976 | locus YJL166W, strain qcr8, stronger effect = lower value 0.944 | locus YJL168C, strain set2, stronger effect = lower value 0.985 | locus YJL187C, strain SWE1 (second series), stronger effect = lower value 0.97 | locus YJR043C, strain POL32, stronger effect = lower value 0.958 | locus YJR066W, strain TOR1, stronger effect = lower value 0.928 | locus YKL009W, strain mrt4, stronger effect = lower value 0.967 | locus YKL068W, stronger effect = lower value 0.986 | locus YKL085W, strain MDH1 (second series), stronger effect = lower value 0.972 | locus YKL085W, strain MDH1, stronger effect = lower value 0.972 | locus YKL160W, strain elf1, stronger effect = lower value 0.992 | locus YKL190W, strain CNB1, stronger effect = lower value 0.988 | locus YKR001C, strain vps1, stronger effect = lower value 0.942 | locus YKR026C, strain gcn3, stronger effect = lower value 0.972 | locus YKR091W, strain srl3, stronger effect = lower value 0.985 | locus YLL001W, strain dnm1, stronger effect = lower value 0.974 | locus YLL026W, stronger effect = lower value 0.991 | locus YLL041C, strain sdh2, stronger effect = lower value 0.973 | locus YLR027C, strain aat2, stronger effect = lower value 0.998 | locus YLR039C, strain RIC1, stronger effect = lower value 0.971 | locus YLR058C, strain SHM2, stronger effect = lower value 0.976 | locus YLR102C, strain apc9, stronger effect = lower value 0.968 | locus YLR113W, strain HOG1, stronger effect = lower value 1.08 | locus YLR221C, strain rsa3, stronger effect = lower value 0.962 | locus YLR258W, strain gsy2, stronger effect = lower value 0.978 | locus YLR262C, strain YPT6 (second series), stronger effect = lower value 0.936 | locus YLR262C, strain YPT6, stronger effect = lower value 0.967 | locus YLR268W, strain sec22, stronger effect = lower value 0.955 | locus YLR320W, strain mms22, stronger effect = lower value 0.944 | locus YLR330W, strain CHS5, stronger effect = lower value 0.979 | locus YLR342W, strain FKS1 (second series), stronger effect = lower value 0.859 | locus YLR342W, strain FKS1, stronger effect = lower value 0.977 | locus YLR357W, strain rsc2, stronger effect = lower value 0.911 | locus YLR370C, strain arc18, stronger effect = lower value 0.982 | locus YLR371W, strain rom2, stronger effect = lower value 0.963 | locus YLR384C, strain iki3, stronger effect = lower value 1 | locus YLR418C, strain cdc73, stronger effect = lower value 0.91 | locus YML016C, strain PPZ1, stronger effect = lower value 0.979 | locus YML032C, strain rad52, stronger effect = lower value 0.984 | locus YML120C, strain ndi1, stronger effect = lower value 0.97 | locus YML124C, strain tub3, stronger effect = lower value 0.993 | locus YMR058W, strain fet3, stronger effect = lower value 0.947 | locus YMR078C, strain ctf18, stronger effect = lower value 0.963 | locus YMR125W, strain sto1, stronger effect = lower value 0.958 | locus YMR129W, stronger effect = lower value 0.989 | locus YMR205C, strain PFK2, stronger effect = lower value 0.992 | locus YMR223W, strain ubp8, stronger effect = lower value 0.922 | locus YMR231W, strain pep5, stronger effect = lower value 0.989 | locus YMR307W, strain GAS1, stronger effect = lower value 1.08 | locus YNL067W, strain RPL9B, stronger effect = lower value 0.939 | locus YNL071W, strain lat1, stronger effect = lower value 0.975 | locus YNL183C, strain NPR1, stronger effect = lower value 0.987 | locus YNL209W, strain ssb2, stronger effect = lower value 0.985 | locus YNL233W, strain BNI4, stronger effect = lower value 0.939 | locus YNL248C, strain rpa49, stronger effect = lower value 0.95 | locus YNL250W, strain rad50, stronger effect = lower value 0.966 | locus YNL271C, strain bni1, stronger effect = lower value 0.981 | locus YNL298W, strain CLA4, stronger effect = lower value 0.969 | locus YNL307C, strain MCK1, stronger effect = lower value 0.973 | locus YNL322C, strain KRE1 (second series), stronger effect = lower value 0.969 | locus YNL322C, strain KRE1, stronger effect = lower value 0.991 | locus YNR049C, strain mso1, stronger effect = lower value 0.984 | locus YNR052C, strain pop2, stronger effect = lower value 0.979 | locus YOL012C, strain htz1 1.14 | locus YOL147C, strain pex11, stronger effect = lower value 0.988 | locus YOR001W, strain rrp6, stronger effect = lower value 0.923 | locus YOR061W, strain CKA2, stronger effect = lower value 0.993 | locus YOR069W, strain VPS5, stronger effect = lower value 0.998 | locus YOR070C, strain gyp1, stronger effect = lower value 0.99 | locus YOR080W, strain dia2, stronger effect = lower value 0.982 | locus YOR083W, strain WHI5, stronger effect = lower value 1 | locus YOR106W, strain vam3, stronger effect = lower value 0.965 | locus YOR136W, strain idh2, stronger effect = lower value 0.98 | locus YOR144C, strain elg1, stronger effect = lower value 0.995 | locus YOR184W, strain ser1, stronger effect = lower value 0.939 | locus YOR231W, strain MKK1, stronger effect = lower value 1.06 | locus YOR265W, strain rbl2, stronger effect = lower value 0.992 | locus YOR270C, strain vph1, stronger effect = lower value 0.943 | locus YOR290C, strain snf2, stronger effect = lower value 1 | locus YOR316C, strain cot1, stronger effect = lower value 0.973 | locus YPL051W, strain arl3, stronger effect = lower value 0.993 | locus YPL055C, strain LGE1, stronger effect = lower value 0.866 | locus YPL078C, strain atp4, stronger effect = lower value 0.999 | locus YPL106C, strain sse1, stronger effect = lower value 0.912 | locus YPL240C, strain hsp82, stronger effect = lower value 0.984 | locus YPL241C, strain CIN2, stronger effect = lower value 0.998 | locus YPL256C, strain CLN2, stronger effect = lower value 1.05 | locus YPR119W, strain clb2, stronger effect = lower value 0.98 | locus YPR141C, strain kar3, stronger effect = lower value 0.965 | locus YPR163C, strain tif3, stronger effect = lower value 0.985 | locus YPR167C, strain met16, stronger effect = lower value 0.982
active: locus YGL248W, strain PDE1, stronger effect = lower value 0.854 | strain wtn01, stronger effect = lower value 0.891
